# Screens deposited in PubChem BioAssay by several laboratories.
# The list is not random: actives were taken first. Their share in the collection is about 7.4%.
# M1 antag: blocks the rat M1 muscarinic receptor response to acetylcholine. CHO-M1 cells, Fluo-4 calcium, ACh EC80 antagonist mode; hits give low values. B-score at 10 µM. actives 3.4% (n = 64,000). P08482;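 active = calcium fluorescence response, raw or row-and-column corrected B-score, differing from the plate sample mean either way at a set confidence level, mostly lower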
# M1 agonist: M1 muscarinic receptor agonism; CHO-M1 cells, Fluo-4 calcium fluorescence, agonist mode; hits give high values; B-score at 10 µM; actives 3% (n = 64,000); AID 626;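 active = fluorescence rise, raw or as B-score row- and column-corrected plate score, outside the 99.7% band of its plate's samples, either direction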
# hDAT+cocaine: modulates human dopamine transporter uptake under cocaine; LLC-PK1 hDAT cells, [14C]-dopamine uptake with cocaine IC80; actives deviate in either direction; B-score at 10 µM; actives 1.3% (n = 110,000);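 active = Z score or B-score, a plate-position-corrected score, falls beyond the plate's 99.7% confidence bounds, in either direction; inactive = both scores lie inside the 99.7% bounds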;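 also: scored against the spread of the other compound wells on the same plate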
# D1 mod: D1 dopamine receptor (human) allosteric modulation; B-score at 10 µM; HEK293 D1, CRE-luciferase, dopamine EC30 potentiation; actives deviate in either direction; actives 5.9% (n = 58,000);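 active = luminescence count or its row- and column-corrected plate score outside the 99.7% band of the plate's sample wells, on either side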
# Target sequence (P21728 whole entry, looked up): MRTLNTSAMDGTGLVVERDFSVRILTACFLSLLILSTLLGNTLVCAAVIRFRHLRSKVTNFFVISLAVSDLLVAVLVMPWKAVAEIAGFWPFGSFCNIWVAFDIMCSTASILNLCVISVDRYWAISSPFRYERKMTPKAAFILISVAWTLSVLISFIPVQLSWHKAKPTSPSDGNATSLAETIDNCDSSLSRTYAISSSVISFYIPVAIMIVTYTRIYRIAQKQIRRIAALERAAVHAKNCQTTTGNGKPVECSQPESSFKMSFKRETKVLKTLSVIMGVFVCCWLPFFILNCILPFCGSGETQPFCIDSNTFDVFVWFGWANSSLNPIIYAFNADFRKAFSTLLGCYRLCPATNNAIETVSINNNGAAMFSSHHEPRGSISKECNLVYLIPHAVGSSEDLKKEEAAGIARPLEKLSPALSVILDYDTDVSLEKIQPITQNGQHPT
# FXIIa inh mix: blocks human factor XIIa in pooled compound mixtures. inhibition, % at 5 µM. AID 684. actives 0.2% (n = 62,000). P00748. purified FXIIa, fluorogenic substrate;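 also: 0% = enzyme without compound and 100% = no enzyme blank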
# FXIa inh mix: blocks human factor XIa in pooled compound mixtures. AID 680. P03951. purified FXIa, fluorogenic substrate. inhibition, % at 5 µM. actives 0.19% (n = 62,000);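 also: each value is inhibition by a whole ten-compound pool holding the compound; 0% = enzyme with no mixture and 100% = wells lacking enzyme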
# M1 ag confirm: confirmation of rat M1 muscarinic receptor agonists; shares compounds with M1 agonist; CHO-M1 cells, Fluo-4 calcium fluorescence, agonist mode; actives lie on both sides; fluorescence change (max-min) at 10 µM; actives 19% (n = 1,700);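 active = fluorescence change differs from the solvent-only DMSO control mean at a set confidence level in both duplicate runs; inconclusive = differs from solvent-only control mean in just one of two runs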;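 also: an EC20 dose of acetylcholine follows compound addition during the same imaging run; raw fluorescence intensity difference in instrument units with no normalization to controls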
# M4 agonist ctr: counter-screen for M1 agonists: activity at rat M4 receptor; fluorescence change (max-min) at 10 µM; actives 9% (n = 1,700); shares compounds with M1 agonist; CHO M4/Gqi5 cells, Fluo-4 calcium fluorescence, agonist mode; actives lie on both sides;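 active = fluorescence change differing from the plate's solvent-only control wells at 99.7% confidence in both duplicates, whether higher or lower; inconclusive = differs from solvent controls in only one of two duplicates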
# The depositor's hits bear a star; ? = inconclusive; . = no result shown. Rule as the data show it, unless noted: active = inhibition above about 20% (passing the limit was not always enough); inactive = the rest.
SMILES,M1 antag,M1 agonist,hDAT+cocaine,D1 mod,FXIIa inh mix,FXIa inh mix,M1 ag confirm,M4 agonist ctr
Fc1ccccc1N1CCN(c2nc3ccccc3n3nnnc23)CC1,0.16,12*,0.56,-0.45,1,-7,?,35
COc1ccc(-c2csc(N(CCCN(C)C)C(=O)c3cccs3)n2)cc1,-9.5*,27*,1.5,-0.42,11,7,11,-37
CC(C)c1nnc(N2C(=O)c3oc4ccccc4c(=O)c3C2c2ccco2)s1 (stereo not given),-0.53,-0.21,0.14,-0.42,.,.,.,.
O=C(NCc1ccc2c(c1)OCO2)c1ccc(CN2CCOCC2)cc1,-0.006,1.2,-0.51,0.5,1,13,.,.
Cc1cc(C)n(-c2nnc(SCC(=O)NC3CCCC3)c3ccccc23)n1,.,.,0.76,.,.,.,.,.
Cc1cc(OCC(=O)NCCN2CCOCC2)ccc1Br,0.53,-0.75,-1.5,1.6,8,-1,.,.
CC(C)c1cc(=O)oc2c3c4c(cc12)CCCN4CCC3,-0.15,106*,-0.21,0.66,1,-1,612*,614*
COc1ccc2nc3oc(C(=O)N4CCN(c5cccc(C(F)(F)F)c5)CC4)cc3cc2c1,0.1,-1.5,-0.7,-1.1,3,-1,.,.
Cc1ccc(S(=O)(=O)N2CCN(S(=O)(=O)c3ccc(C)cc3)C2c2ccccc2)cc1,.,.,-0.015,.,.,.,.,.
Cc1ccccc1-n1nc(C)c2cc(C(=O)N3CCN(S(=O)(=O)c4ccc(F)cc4)CC3)sc21,-0.0085,1.1,0.01,-0.038,-1,7,.,.
Cc1cc(-c2ccccc2)n(-c2ccc(C(=O)N3CCN(c4ncccn4)CC3)cc2)n1,-1,9.2*,2.5*,.,2,-3,?,?
CCOc1ccc2nc(N3CCC(C(=O)N4CCN(C(=O)c5ccco5)CC4)CC3)sc2c1,-0.37,2.8*,0.47,-0.48,-2,4,?,-38
O=C(NCC1COc2ccccc2O1)C1CCCN(S(=O)(=O)c2cccc3nsnc23)C1 (stereo not given),-0.13,3.2*,-1,0.2,6,2,?,-62
Cc1cc(OCc2nnc(SCC(=O)OC3CCCCC3)o2)ccc1Cl,0.13,4.6*,-0.35,0.19,-17,-29,?,?
Cc1ccc2c(CC(=O)Nc3sccc3C(N)=O)coc2c1,-0.46,-0.9,.,-1.1,8,10,.,.
CC(C)(C)OC(=O)N1CC=C2C(C#N)=C(N)C(C#N)(C#N)[C@H](c3cccnc3)[C@H]2C1,-0.39,1.6,-0.051,-0.042,11,6,.,.
c1ccc(-c2csc(Nc3ccc4c(c3)OCCO4)n2)cc1,.,.,1.3,.,.,.,.,.
C/C(N)=C(/C#N)C(=O)CSc1nnc(Nc2c(C)cccc2C)s1,-0.33,-1.5,0.77,0.42,10,-3,.,.
COc1ccc(-n2c(NC(=O)c3ccco3)c(C#N)c3nc4ccccc4nc32)cc1,-0.016,27*,-0.14,0.7,0,3,23,31
CCCN(S(=O)(=O)c1ccc(OCC)cc1)S(=O)(=O)c1cccs1,-0.094,2.1*,-0.0014,-0.23,-22,-23,?,-37
Nc1c(N2CCCC2)cc(Cl)c2nonc12,-0.51,4.2*,-2.2,0.026,6,0,8.6,-43
COc1ccccc1OCc1ccc(C(=O)N2CCN3CCCC3C2)cc1 (stereo not given),-0.45,0,0.28,-0.49,7,5,.,.
Cc1ccc2[nH]c(=O)c(CN(CCN3CCOCC3)C(=O)Nc3ccccc3F)cc2c1,-0.51,-1,2.6,-0.92,0,1,.,.
O=S(=O)(NCc1ccccc1)c1ccc2c(c1)OCCO2,0.78,7.4*,-0.042,0.15,2,6,-4.6,-9.4
CCOC(=O)COc1ccc2cc(C(=O)OCC)c(=O)oc2c1,0.12,-0.32,.,0.33,1,-1,.,.
SMILES,M1 antag,M1 agonist,hDAT+cocaine,D1 mod,FXIIa inh mix,FXIa inh mix,M1 ag confirm,M4 agonist ctr
O=C(/C=C/c1ccc(Br)o1)OCc1ccccc1,.,.,-0.037,.,.,.,.,.
O=C(c1cc(-c2ccncc2)nc2ccc(Cl)cc12)N1CCN(C(=O)C2CCCO2)CC1 (stereo not given),-0.26,2.9*,-0.39,-0.19,8,0,-29,-48
CC(=O)c1ccc(-n2nnnc2SCC(=O)N2CCc3ccccc3C2)cc1,-0.45,0.14,0.82,0.68,-3,1,.,.
Cc1ccc(N2CC(C(=O)Nc3ccncc3)CC2=O)cc1 (stereo not given),0.053,0.35,0.12,-0.39,14,-5,.,.
COc1ccc(Cn2c(=O)oc3ccc(C)cc32)cc1OC,0.11,13*,0.24,0.92,6,1,4.2,-29
COc1ccc(C(=O)CSc2nnc(C(CO)NC(=O)c3ccc(OC)cc3)n2C)cc1 (stereo not given),-0.93,-0.48,-0.68,0.41,2,0,.,.
O=C(Cc1ccccc1)Nc1cccc(-c2nnc(-c3ccco3)o2)c1,-1.2,5.2*,-1.4,.,3,-1,-1.4,-37
CCn1c(SCC(=O)Nc2cccc(NC(=O)c3ccco3)c2)nnc1-c1cccs1,-0.74,4.2*,1.4,1.2,-1,0,-10,-34
CCN1CCN(C(=O)C2CCN(Cc3nc(-c4ccc(Cl)cc4)oc3C)CC2)CC1,1.1,0.69,.,-0.28,-1,4,.,.
O=C(c1cccs1)c1no[n+]([O-])c1C(=O)c1cccs1,-3.2*,12*,-0.57,-3.6,19,2,21,-3.2
Cn1c(=O)c2c(nc(NCc3ccccc3)n2CCCc2ccccc2)n(C)c1=O,2.5*,15*,0.49,-3.1*,-20,1,?,-70
CCOC(=O)N1CCN(CC(O)COc2ccccc2C(C)C)CC1 (stereo not given),-1,13*,-0.13,-1.8,-12,3,65*,-6.6
Nc1c(N2CCOCC2)cc(Cl)c2nonc12,0.65,0.42,0.058,-4.8*,11,2,.,.
CC(=O)c1c(C)[nH]c(C(=O)NCCc2cccc(C)c2)c1C,-0.1,-2.4*,0.13,-2.7*,-13,6,?,?
Cc1ccccc1NC(=S)NC(NC(=O)N(C)C)C(Cl)(Cl)Cl (stereo not given),.,.,-2,.,.,.,.,.
CC(=O)n1c2ccccc2c2c(C#N)c(N3CCCCC3)sc21,-0.015,-2.3,.,0.32,27,13,.,.
Cc1occc(=O)c1OC(=O)Nc1ccccc1,-0.13,-1.8,0.68,.,.,.,.,.
CCOc1ccc(Nc2ncnc3c2cnn3-c2ccccc2)cc1,-0.04,3.2*,-0.2,1.3,19,6,-19,?
COc1ccc(-c2nc(SCC(=O)NCc3ccco3)c(-c3ccccc3)[nH]2)cc1OC,0.56,5.8*,0.0011,-2.2,-21,12,-11,-4.2
